Results: PubChem BioAssay (NCATS)
“And” between values parts separate entries of the source, which are not always exact repeats. Identical values can stand only once. Results filed as inconclusive are left out. Unmarked numbers belong to inactive results. The source made the active and inactive calls. Calls follow the shape of the dose curve; as a rule, active = well fitted curve in the direction sought with a large enough effect; inconclusive = small, poorly fitted or top-dose-only effect, or another doubt; inactive = no such curve, though single readings can be large; an effect the other way counts as inactive or inconclusive. Bridge positions count the residues as written; N and C are the ends. Square brackets hold non-standard residues; d marks the D form. Peptide text beside a SMILES is read from it. * marks the point of attachment. ξ: configuration not given here. Octanoyl(6-Me) = CCC(C)CCCCC(=O)*; ξThr(3R) = C[C@@H](O)C(N)C(=O)O; dDab = NCC[C@@H](N)C(=O)O; Dab = NCC[C@H](N)C(=O)O

What was measured:
[1] = Viability qHTS for spleen associated tyrosine kinase inhibitor (SYKi) naive MV4-11 cells (AID 1963823); also: nearly all actives have a fitted effect of over 40% in size
Procedure, shortened: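 CellTiter-Glo luminescence, 10 min room-temperature incubation, gave viability. Cells: naive MV4-11 (500/well), treated 72 hr at 37 C, 5% CO2.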

[2] = Viability qHTS for spleen associated tyrosine kinase inhibitor (SYKi) drug resistant MV4-11 cells (AID 1963824); also: nearly all actives have a fitted effect of over 35% in size
Procedure, shortened: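 CellTiter-Glo luminescence, read 10 min after reagent addition, reports viability after a 72 hr compound exposure. Cells are an MV4-11 line made resistant to SYK inhibition, seeded at 500 per well onto compound-containing plates.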

[3] = Quantitative highthroughput screen to assess conditional lethalithy of NOMO1 cells grown in RPMI1640 with untreated serum (RPMI+s) (AID 1963876); also: nearly all actives have a fitted effect of over 35% in size;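 as to Viability: 100% = DMSO wells and 0% = empty wells without cells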
Procedure, shortened: (§1)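 Each medium arm—HPLM with 10% dialyzed FBS, or RPMI1640 with 5 mM glucose and 10% untreated or dialyzed FBS—was screened against an 11-point, 3-fold compound titration for 48 h at 37 °C, with CellTiter-Glo luminescence as endpoint.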

[4] = Cellular viability qHTS for adrenocortical cancer (ACC) cell line NCI-H295R (AID 1963990); also: nearly all actives have a fitted effect of over 60% in size
Procedure, shortened: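 Luminescent ATP read-out (CellTiter-Glo, 20 min RT) after 48 h drug exposure of NCI-H295R cells; a titration up to 46 uM final. Data normalized to doxorubicin (100% inhibition) and DMSO (0%); 4-parameter fit gives IC50, max response.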

[5] = Quantitative highthroughput screen to assess conditional lethalithy of NOMO1 cells grown in RPMI1640 with dialyzed fetal bovine serum (RPMI+ds) (AID 1963877); also: nearly all actives have a fitted effect of over 30% in size;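 as to Viability: series mostly up to about 46 µM; 100% = DMSO control wells and 0% = empty wells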
Procedure, shortened: as §1

[6] = Quantitative highthroughput screen to assess conditional lethalithy of P12 Ichikawa cells grown in RPMI1640 with dialyzed fetal bovine serum (RPMI+ds) (AID 1963880); settings: Potency: P12-Ichikawa viability; also: nearly all actives have a fitted effect of over 35% in size;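 as to Viability: 100% = DMSO wells and 0% = empty wells on each plate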
Procedure, shortened: as §1

[7] = Quantitative highthroughput screen to assess conditional lethalithy of P12 Ichikawa cells grown in RPMI1640 with untreated serum (RPMI+s) (AID 1963881); settings: Potency: viability; also: nearly all actives have a fitted effect of over 35% in size;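 as to Viability: series mostly up to about 46 µM; 100% = DMSO wells and 0% = empty wells without cells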
Procedure, shortened: as §1

[8] = Quantitative highthroughput screen to assess conditional lethalithy of SEM cells grown in Human Plasma-Like Medium with dialyzed fetal bovine serum (HPLM+ds) (AID 1963882); also: nearly all actives have a fitted effect of over 35% in size; as to Viability: series mostly up to about 46 µM
Procedure, shortened: as §1

[9] = Quantitative highthroughput screen to assess conditional lethalithy of SEM cells grown in RPMI1640 with unreated serum (RPMI+s) (AID 1963883); also: nearly all actives have a fitted effect of over 35% in size;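 as to Viability: 100% = DMSO wells and 0% = empty wells without cells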
Procedure, shortened: as §1

[10] = Quantitative highthroughput screen to assess conditional lethalithy of SEM cells grown in RPMI1640 with dialyzed fetal bovine serum (RPMI+ds) (AID 1963884); also: nearly all actives have a fitted effect of over 35% in size;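 as to Viability: series mostly up to about 46 µM; 100% = DMSO control wells and 0% = empty wells without cells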
Procedure, shortened: as §1

[11] = Cellular viability qHTS for adrenocortical cancer (ACC) cell line SW-13 (AID 1963989); settings: SW-13 ACC cells viability, CellTiter-Glo, 48 h; activity (max response): hits give low values; also: nearly all actives have a fitted effect of over 65% in size;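 as to activity (max response): cells grown in serum-free medium with ITS supplement; % is scaled to controls: 0 for no effect and ±100 for the full control effect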
Procedure, shortened: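 SW-13 cells in ITS-supplemented serum-free DMEM were plated overnight, then exposed for 48 h at 37C to compound titrations (up to 46 uM final). Viability was read by CellTiter-Glo luminescence; four-parameter logistic fits gave IC50 and efficacy.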

[12] = Quantitative highthroughput screen to assess conditional lethalithy of P12 Ichikawa cells grown in Human Plasma-Like Medium with dialyzed fetal bovine serum (HPLM+ds) (AID 1963879); settings: Potency: viability; also: nearly all actives have a fitted effect of over 35% in size; as to Viability: series mostly up to about 46 µM
Procedure, shortened: as §1

[13] = Quantitative highthroughput screen to assess conditional lethalithy of NOMO1 cells grown in Human Plasma-Like Medium with dialyzed fetal bovine serum (HPLM+ds) (AID 1963878); also: nearly all actives have a fitted effect of over 35% in size;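 as to Viability: 100% = DMSO wells and 0% = empty wells on each plate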
Procedure, shortened: as §1
Potency is read from the fitted curve at half-maximal effect.

Row | SMILES | Potency [1] | Potency [2] | Potency [3] | Potency [4] | Potency [5] | Potency [6] | Potency [7] | Potency [8] | Potency [9] | Potency [10] | Potency [11] | Potency [12] | Potency [13] | activity (max response) [11] [%]
1 | CC(=O)O[C@H]1C(=O)[C@@]2(C)C([C@H](OC(=O)c3ccccc3)[C@]3(O)C[C@H](OC(=O)[C@H](O)[C@@H](NC(=O)c4ccccc4)c4ccccc4)C(C)=C1C3(C)C)[C@]1(OC(C)=O)CO[C@@H]1C[C@@H]2O (stereo not given in full) | 5.1 nM (active) and 8.3 nM (active) | 3.6 nM (active) and 7.4 nM (active) | 0.0013 µM (active) | 0.1 µM (active) |  |  |  |  |  |  |  |  |  | 
2 | COc1cc(OC2CCN(C)CC2)ccc1Nc1ncc2c(n1)n(C1CCCC1)c(=O)n2C | 1.86 µM (active) | 2.95 µM (active) |  | 15.8 µM (active) | 18.7 µM (active) | 20.9 µM (active) | 23.5 µM (active) | 10.5 µM (active) | 11.8 µM (active) | 14.8 µM (active) | 25.1 µM (active) |  |  | 
3 | NC(=O)N1CCC(CC(=O)N2CCC([C@H]3c4ncc(Br)cc4CCc4cc(Cl)cc(Br)c43)CC2)CC1 | 5.9 µM (active) | 4.17 µM (active) |  |  | inactive |  |  |  |  |  |  |  |  | 
4 | CN(C)c1ccc(Nc2nc(N)n(C(=O)c3c(F)cccc3F)n2)cc1 | 3.66 µM (active) | 4.17 µM (active) |  |  | 11.8 µM (active) |  |  |  |  |  |  |  |  | 
5 | Cc1ccc(S(=O)(=O)N[C@@H](Cc2ccccc2)C(=O)CCl)cc1 | 9.34 µM (active) | 8.33 µM (active) | inactive | 22.4 µM (active) |  |  |  |  |  |  |  |  |  | 
6 | Cn1cc(-c2[nH]c3cc(NC(=O)[C@H](N)C4CCCCC4)cc4c3c2C=NNC4=O)cn1 | 0.0661 µM (active) | 164 nM (active) and 83.3 nM (active) |  | inactive | 5.26 µM (active) | 6.62 µM (active) | 7.43 µM (active) | 2.96 µM (active) |  | 1.18 µM (active) |  | 16.6 µM (active) |  | 
7 | CCC(C)CCCCC(=O)N[C@@H](CCN)C(=O)NC(C(=O)N[C@H](CCN)C(=O)N[C@@H]1CCNC(=O)C([C@@H](C)O)NC(=O)[C@@H](CCN)NC(=O)[C@@H](CCN)NC(=O)[C@@H](CC(C)C)NC(=O)[C@H](Cc2ccccc2)NC(=O)[C@H](CCN)NC1=O)[C@@H](C)O (stereo partly drawn) ({Octanoyl(6-Me)}-[Dab][ξThr(3R)][dDab][dDab][Dab]F[dL][dDab][dDab][ξThr(3R)]; lactam 4-C) | inactive | inactive |  | inactive | inactive | inactive | inactive | inactive | inactive | inactive |  | inactive | inactive | 3.16
8 | CC[C@]1(O)C[C@H]2CN(CCc3c([nH]c4ccccc34)[C@@](C(=O)OC)(c3cc4c(cc3OC)N(C=O)[C@H]3[C@@](O)(C(=O)OC)[C@H](OC(C)=O)[C@]5(CC)C=CCN6CC[C@]43[C@@H]65)C2)C1 | 0.0118 µM (active) | 119 nM (active) and 10.5 nM (active) |  | 146 nM (active) and 1.78 µM (active) | 0.0662 µM (active) | 0.0418 µM (active) | 0.0264 µM (active) | 0.0332 µM (active) |  | 0.0469 µM (active) | 8.2 nM (active) and 28.2 nM (active) | 0.0264 µM (active) |  | 
9 | CC(C)C(=O)Nc1ncc(-c2cc(C(F)F)nn2-c2c(Cl)cccc2Cl)s1 | 18.6 µM (active) | 13 µM (active) | inactive | 22.4 µM (active) |  |  |  |  |  |  |  |  |  | 
10 | CNC1CCC(N(Cc2cccc(-c3ccncc3)c2)C(=O)c2sc3c(F)ccc(F)c3c2Cl)CC1 (stereo not given) | 2.63 µM (active) and 8.2 µM (active) | 8.33 µM (active) and 7.31 µM (active) | inactive | 7.08 µM (active) |  |  |  |  |  |  | 10 µM (active) |  |  | 
11 | COc1ccc([C@@H]2CNC(=O)C2)cc1OC1CCCC1 | inactive | inactive |  | inactive | inactive |  | inactive | inactive | inactive | inactive |  | inactive | inactive | -15.2
12 | CC(C)C[C@@H](C(=O)N[C@H](C(=O)OC1CCCC1)c1ccccc1)[C@H](O)C(=O)NO | 0.372 µM (active) | 0.0742 µM (active) |  |  | 23.5 µM (active) |  |  |  |  |  |  | 20.9 µM (active) |  | 
13 | COCCOc1nc(-c2ccc(Cl)c(Cl)c2)n(-c2ccc(NC(=O)CCl)cc2)n1 | 2.31 µM (active) | 1.48 µM (active) |  | 0.199 µM (active) | inactive | inactive |  | inactive | inactive |  | 4.47 µM (active) | inactive | inactive | 
14 | Cc1ccc(-c2ncn(-c3ccc(Nc4nccc(-c5cccc(N6CCOCC6)c5)n4)cc3)n2)cn1 | 2.35 µM (active) | 2.35 µM (active) |  |  | 0.372 µM (active) | 0.372 µM (active) | 0.296 µM (active) | 0.235 µM (active) | 0.118 µM (active) | 0.148 µM (active) |  | 0.296 µM (active) | 0.296 µM (active) | 11.5
